pCIP destab – p/CIP-EGFP fusion destabilizers, primary screen, fluorescence, F442A cells; Q05BA5; 16 h; decrease of EGFP signal, % at 10 µM; 290,000 compounds, 0.01% hits;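 active means EGFP signal decrease of at least 30% at 10 µM or well 3 SD below plate mean, unless failing retest; inactive means the rest, including hits failing retest or dose response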
PHOSPHO1 inh – PubChem AID 1565; Phosphoethanolamine/phosphocholine phosphatase (Homo sapiens), Q8TCT1; recombinant PHOSPHO1, absorbance phosphatase assay; inhibition, % at 13.3 µM; 290,000 compounds, 1.1% hits; in the data active means inhibition above about 60%
Target sequence (Q8TCT1 whole entry, looked up): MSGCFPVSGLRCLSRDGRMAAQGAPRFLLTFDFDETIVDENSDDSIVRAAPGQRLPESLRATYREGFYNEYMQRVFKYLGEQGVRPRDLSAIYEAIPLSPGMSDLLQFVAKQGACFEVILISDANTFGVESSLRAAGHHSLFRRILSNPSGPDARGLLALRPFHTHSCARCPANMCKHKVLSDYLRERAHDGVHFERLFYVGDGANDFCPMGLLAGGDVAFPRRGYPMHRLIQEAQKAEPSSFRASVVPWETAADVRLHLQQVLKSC
HDAC3 inh – HDAC3 deacetylase inhibitors, primary screen, biochemical, fluorescence, cell-free homogeneous | recombinant HDAC3, fluorogenic peptide/trypsin coupled | inhibition, % at 8.3 µM | 320,000 compounds, 0.15% hits | AID 2718, 2010; in the data active means inhibition above about 26%, passing the limit was not always enough; inconclusive means no clear call, values can overlap the other calls
Target sequence (O15379 whole entry, looked up): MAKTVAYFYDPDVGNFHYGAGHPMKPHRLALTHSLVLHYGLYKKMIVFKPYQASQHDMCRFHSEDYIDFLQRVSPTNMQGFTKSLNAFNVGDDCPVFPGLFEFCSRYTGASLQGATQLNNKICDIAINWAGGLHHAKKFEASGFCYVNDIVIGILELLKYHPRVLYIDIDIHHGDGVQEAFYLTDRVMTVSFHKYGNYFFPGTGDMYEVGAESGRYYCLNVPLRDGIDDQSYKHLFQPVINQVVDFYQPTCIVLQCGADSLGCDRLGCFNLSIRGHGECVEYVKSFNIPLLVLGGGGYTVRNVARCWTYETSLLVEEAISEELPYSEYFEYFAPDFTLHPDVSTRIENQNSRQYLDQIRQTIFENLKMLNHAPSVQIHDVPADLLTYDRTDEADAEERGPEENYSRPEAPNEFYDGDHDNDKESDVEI
PvdQ inh – P. aeruginosa PvdQ acylase inhibitors, primary screen, biochemical, fluorescence, plate reader and imaging, single point | purified PvdQ acylase | inhibition, % at 10 µM | 340,000 compounds, 0.063% hits | AID 488965, 2010; in the data active means inhibition above about 30%, passing the limit was not always enough; inconclusive means no clear call, values can overlap the other calls
SUMO Mot1 rescue – yeast Mot1-301 growth rescue at high temperature, primary screen, SUMOylation pathway inhibitor project, S. cerevisiae, ATP luminescence, 38.5C. S. cerevisiae Mot1-301 growth rescue; percent above DMSO median, 100 means doubled. growth rescue, % at 18.8 µM. 320,000 compounds, 1% hits;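 active means every valid replicate shows activation above 250% relative to neutral control wells; inactive means the rest, any valid replicate at or below 250%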
GASC-1 inh – inhibitors of GASC-1 histone demethylase, primary screen, biochemical, fluorescence, DELFIA europium | Lysine-specific demethylase 4C (Homo sapiens), Q9H3R0 | GST-JMJD2C(1-420) H3K9me3 demethylation | inhibition, % at 2.35 µM | 330,000 compounds, 0.069% hits | AID 2099, 2009;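 active means more than half of a compound's replicate wells show inhibition beyond 50%, single wells judged on their own value; inconclusive means some, but no more than half, of replicates pass 50% inhibition; inactive means no replicate passes 50% inhibition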;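 further: signal counts dimethyl H3K9 product captured on neutravidin plate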
Yeast Mot1 SUMO – growth restoration of Mot1-301 yeast on galactose, dose response, SUMO pathway inhibitor project, whole organism, S. cerevisiae, ATP luminescence, cherry-picked samples; shares compounds with SUMO Mot1 rescue; AID 493004, 2010; 2,300 tested, under 10 active; growth activity, percent, % at 42 µM; S. cerevisiae Mot1-301 galactose growth, 24 h; -100 = growth of slx-deleted rescue strain;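 active means Signal drops as the depositor expects, and the fitted half-maximal dose is no more than ten times the top valid tested dose; inconclusive means Poor fit, or a flat curve whose signal drops by 30% to 70%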;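 further: more negative values mean stronger growth rescue toward the control strain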
Hits are given with their value; i = inactive; ? = inconclusive; nt = no result shown; + = active, no number. Rows were chosen to be rich in hits. Some 2.2% of all compounds tested hit in one or more screens of this group.

SMILES | pCIP destab | PHOSPHO1 inh | HDAC3 inh | PvdQ inh | SUMO Mot1 rescue | GASC-1 inh | Yeast Mot1 SUMO
CCOC(=O)Nc1sc(=S)n(C)c1C | i | i | i | i | 509 | i | i
COc1ccc(OCc2nnc(SCC(=O)c3c(N)n(C)c(=O)n(C)c3=O)n2-c2ccccc2F)cc1 | i | i | i | nt | i | i | nt
O=C(CSc1cccc2cccnc12)N/N=C/c1ccc(O)cc1 | i | i | nt | i | i | i | nt
O=S(=O)(Nn1c(O)c(C=C2N=c3ccccc3=N2)sc1=S)c1ccccc1 | i | i | nt | i | 908 | i | i
O=C(CSc1nnc(CNC(=O)c2ccccc2)o1)NCc1ccco1 | i | i | nt | i | 800 | i | i
CC1(C)Cc2nc3sc4c(OCc5ccccc5)ncnc4c3cc2CO1 | i | i | i | i | + | i | i
CC1CCCCN1C(=O)COC(=O)c1cccc(NS(=O)(=O)c2ccccc2)c1 (stereo not drawn) | nt | nt | i | i | i | i | nt
O=C(/C=C/c1ccc(F)cc1)NCC1(c2ccccc2)CCOCC1 | i | i | i | i | 541.7 | i | i
CCn1c(N2CCN(C(=O)C34CC5CC(CC(C5)C3)C4)CC2)nc2ccccc21 | i | i | i | i | 389 | i | i
CCOC(=O)c1cc2c(ccn2-c2ccc(F)cc2)n1CC(=O)N1CCN(C(=O)c2ccco2)CC1 | i | i | i | i | 378 | i | i
Cn1cnnc1SCC(=O)N1CCN(C(=O)c2ccco2)CC1 | i | i | i | i | i | i | nt
O=C(c1ccccc1F)N1CCN=C1SCc1cccnc1 | i | i | i | i | 569.3 | i | i
CCn1ncc(Br)c1C(=O)Nc1ccc(OC(F)(F)F)cc1 | i | i | i | i | 451 | i | i
COc1ccc(CCC(=O)OCC(=O)Nc2ccccc2OC(F)F)cc1OC | i | i | i | i | i | i | nt
Cc1ccc(CN(C)C(=O)c2ccc3c(c2)NC(=O)CS3)o1 | i | i | i | i | 364 | i | i
O=C(CSc1nnc(CNC(=O)c2ccco2)o1)Nc1nc2ccccc2s1 | i | i | i | i | + | i | i
Cc1ccc2cccc(OCc3nnc(SCC(=O)O)n3C)c2n1 | i | i | i | i | + | i | i
CCC1Sc2ccc(S(=O)(=O)CCC(=O)N3CCc4ccccc43)cc2NC1=O (stereo not drawn) | i | i | i | i | i | i | nt
COc1ccc(-c2nc(CS(=O)(=O)CC(=O)NC3CCC(C)CC3)c(C)o2)cc1 (stereo not drawn) | i | i | i | i | i | i | nt
Cc1ccc(NC(=O)C(=O)NCCCN2CCCC2=O)c(C)c1 | nt | nt | i | i | i | i | nt
CS(=O)(=O)Nc1cccc(C2=NN(C(=O)c3ccco3)C(c3cccs3)C2)c1 (stereo not drawn) | i | i | i | i | i | i | nt
Cc1ccccc1-c1nc2ccc(Cl)cc2c(=O)n1O | i | i | i | i | 613 | i | i
Cc1ccc(-c2nn(-c3ccccc3)cc2C(=O)N2CCN(c3ccccn3)CC2)cc1 | i | i | i | i | 596 | i | i
COc1ccc(-c2nc3c(c(SCC(=O)N4CCOCC4)n2)Cc2c(CO)cnc(C)c2O3)cc1 | i | i | i | i | 380 | i | i
O=S(=O)(NCCN1CCCC1)c1cccc2cccnc12 | i | i | i | i | 814.6 | i | i
SMILES | pCIP destab | PHOSPHO1 inh | HDAC3 inh | PvdQ inh | SUMO Mot1 rescue | GASC-1 inh | Yeast Mot1 SUMO
O=c1[nH]nc(Cc2ccc(-c3ccccc3Cl)o2)c2ccccc12 | i | i | i | i | 360 | i | i
NC(=O)NC(=O)CSc1nc(C2CCCCC2)n(-c2ccccc2)n1 | i | i | i | i | 685 | i | i
CCOc1ccc(-n2c(SCC(=O)N3CCC(C(=O)O)CC3)nc3ccccc3c2=O)cc1 | i | i | i | i | i | i | nt
Clc1ccc(CN(Cc2ccccc2)C(c2cccs2)c2nnnn2C2CCCC2)cc1 (stereo not drawn) | i | i | i | i | 656.6 | i | i
Cc1cc(C)cc(N(CC(=O)Nc2cccc(C)n2)S(=O)(=O)c2c(C)noc2C)c1 | i | i | i | i | 528 | i | i
CN(Cc1ccccc1)C(=O)c1cc(-c2ccc(Br)cc2)on1 | i | i | i | i | i | i | nt
Cc1cc(Cl)c2oc(C(=O)NC3CCC(O)CC3)c(C)c2c1 (stereo not drawn) | i | i | i | i | + | i | i
Cc1ccccc1NC(=O)COC(=O)C1C2CC3OC(=O)C1C3C2 (stereo not drawn) | i | i | i | i | 473.9 | i | i
Cc1ccc(C(=O)NNc2ncnc3c2cnn3C)cc1 | i | i | i | i | + | i | i
NC(=O)CC(NC(=O)Cc1cccc2ccccc12)c1ccc(NCCCN2CCCC2=O)c([N+](=O)[O-])c1 (stereo not drawn) | i | i | i | i | + | i | i
CC(C)OC(=O)CSc1nnc(-c2cnccn2)n1Cc1ccco1 | i | i | i | i | i | i | nt
COc1ccc(OC)c(/C=N/N(CCC#N)C2=NS(=O)(=O)c3ccccc32)c1 | i | i | i | i | i | i | nt
O=C(c1ccccc1)N1CCCC(C(=O)N2CCc3ccccc3C2)C1 (stereo not drawn) | i | i | i | i | i | i | nt
CN1CCCCC1=NCCCn1cnc2c1c(=O)n(C)c(=O)n2C | i | i | i | i | 602 | i | i
CCOC(=O)[C@H]1[C@H]2COc3ccc(OC)cc3[C@@H]2N2C(=O)c3cc(F)c(F)cc3NC(=O)[C@@]12C | nt | nt | i | i | i | i | nt
CCOC(=O)c1sc(NC(=O)c2cc(-c3ccc(C)cc3)nc3ccccc23)c(C#N)c1C | i | i | i | i | nt | i | nt
COc1ccccc1C(=O)Nc1ccnn1C1CCN(C/C=C/c2ccccc2)CC1 | i | i | nt | i | i | i | nt
O=C(Nc1nc2c(Cl)cccc2s1)C1CC1 | i | i | i | i | i | i | nt
CCC1CCCCN1C(=O)CSc1nnc(CNC(=O)c2ccco2)o1 (stereo not drawn) | i | i | i | i | 361 | i | i
Cc1cccc(NC(=O)CN2CCN(C(=O)C3CCCO3)CC2)c1C (stereo not drawn) | i | i | i | i | i | i | nt
Cc1cnc(NC(=O)C(C)N2CCN(C)CC2)s1 (stereo not drawn) | i | i | i | i | i | i | nt
CCn1c(SCC(=O)n2c(C)c(C)c3ccccc32)nnc1-c1ccco1 | i | i | i | i | i | i | nt
CC(=O)n1cc([C@H]2C=C(C(=O)N3CCOCC3)O[C@@H](OCCCCO)C2)c2ccccc21 | nt | nt | i | i | i | i | nt
Cc1ccc(N=C2CSC(=O)N2)cc1 | i | i | i | i | i | i | nt
COCCn1c(=O)[nH]c(=O)c2cc(C(=O)c3cc(Cl)ccc3O)cnc21 | i | i | i | i | 838 | i | i

Screening results (PubChem)
